# Screens deposited in PubChem by National Center for Advancing Translational Sciences (NCATS).
# The list is not random: actives were taken first. Their share in the collection is about 5.9%.
# HEK293 tox = cytotoxicity in counter-screen for GLP-1R inverse agonists; actives 0.13% (n = 410,000); HEK293 cAMP-luciferase reporter cells, luminescence, 24 h; Potency, µM (doses to about 38.3 µM), for the others: top-dose activity change, negative = inhibition, hits mostly inhibitors; AID 624418;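 further: loss of luciferase light is scored as toxicity; on the % scale 0 is the no-effect control and ±100 the full control effect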
#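 1536-well qHTS counterscreen of the MLSMR; 200 cells/uL, 12 h pre-incubation, 23 nL cpd, 24 h at 37 deg C 5% CO2, luciferase detection reagent, 12 min RT, luminescence. Inhibition = undesired.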
# GLP1R ag = activates the human GLP-1 receptor; P43220; HEK293 GLP-1R CRE-luciferase, luminescence, 4-6 h; cells express a hypersensitive GLP-1R form; Potency, µM (series often up to 45.6 µM), for inactives: at the top dose activation, usual class: activators; actives 0.007% (n = 380,000); further: % of control where 0% means no effect
# Target sequence (P43220 whole entry, looked up): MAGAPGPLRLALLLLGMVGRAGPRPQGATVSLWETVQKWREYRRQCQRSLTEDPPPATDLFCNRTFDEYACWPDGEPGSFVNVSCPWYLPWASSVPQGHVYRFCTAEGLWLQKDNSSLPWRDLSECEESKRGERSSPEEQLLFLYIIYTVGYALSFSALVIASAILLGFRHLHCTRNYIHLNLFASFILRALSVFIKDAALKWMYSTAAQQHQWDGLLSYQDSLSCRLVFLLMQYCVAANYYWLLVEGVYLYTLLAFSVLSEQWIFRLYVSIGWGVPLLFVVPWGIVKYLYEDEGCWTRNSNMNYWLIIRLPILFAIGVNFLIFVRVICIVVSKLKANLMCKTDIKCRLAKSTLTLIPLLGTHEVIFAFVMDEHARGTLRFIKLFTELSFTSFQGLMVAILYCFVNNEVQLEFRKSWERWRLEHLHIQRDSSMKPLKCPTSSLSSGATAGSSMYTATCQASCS
# RORg inh = blocks mouse ROR gamma transcriptional activity. actives 5.4% (n = 310,000). AID 2551. Drosophila S2 Gal4-RORgamma UAS-luciferase reporter, 20 h. Potency, µM (top dose mostly 53.6 µM), inactives show at the top dose activity change, negative = inhibition, actives largely listed as inhibitors. P51450; further: on the % scale 0 is the no-effect control and ±100 the full control effect; nearly all actives have a fitted effect of over 60% in size
#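 ROR gamma transcriptional activity was tracked as Gal4-UAS luciferase output in stably transfected Drosophila Schneider cells, with compound added 1 hr before 700 uM copper sulfate induction and a 20 hr ambient-temperature incubation.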
# GLP-1R inv ag = inverse agonists of human GLP-1 receptor | P43220 | actives 1.6% (n = 410,000) | Potency, µM (titrated, usually from 38.3 µM), without a hit: at the highest dose activity change, negative = inhibition, most hits filed as inhibitors | HEK293 GLP-1R CRE-luciferase, luminescence, 24 h; GLP-1R form is constitutively active | AID 624417; further: on the % scale 0 is the no-effect control and ±100 the full control effect; nearly all actives have a fitted effect of over 55% in size
#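 HEK293 cells stably co-expressing constitutively active GLP-1R and a cAMP-responsive luciferase reporter were seeded in DMEM with 10% Nu serum, given compounds after 12 h, and incubated 24 h at 37 deg C. Luminescence was then read.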
# VP16 counter = inhibits Gal4-VP16 luciferase reporter, ROR gamma counter-screen | actives 3.5% (n = 310,000) | Potency, µM (top dose mostly 53.6 µM), for the others: at the highest dose activity, negative = inhibition, most hits filed as inhibitors | Drosophila S2 Gal4-VP16 UAS-luciferase, luminescence, 20 h;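 further: Gal4-VP16 expression switched on by copper sulfate through the metallothionein promoter; on the % scale 0 is the no-effect control and ±100 the full control effect; nearly all actives have a fitted effect of over 50% in size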
# Active calls of the source: *; ? = inconclusive; . = no result shown; [ ] = another dose, or the depositor's remark. The call rests on the fitted dose curve; in most records, active means well fitted curve in the direction sought with a large enough effect; inconclusive means small, poorly fitted or top-dose-only effect, or another doubt; inactive means no such curve, though single readings can be large; an effect the other way counts as inactive or inconclusive. Potency means the concentration at half of the fitted maximal effect.
SMILES,HEK293 tox,GLP1R ag,RORg inh,GLP-1R inv ag,VP16 counter
S=c1[nH]nc(CN2CCCCC2)n1Cc1ccccc1,17%,2%,3.2µM*,?,18µM*
C=CCn1c(Cc2cccs2)nnc1SCC(=O)c1cccc(Br)c1,-9%,6%,-1%,5.6µM*,13%
CC(C)(C)c1nc(SCC(=O)c2ccccc2)c2ccccc2n1,8%,25%,20µM*,?,?
COc1cccc(C(C)(O)c2nc(-c3ccc(Cl)cc3)cs2)c1 (stereo not drawn),-7%,8%,.,?,.
CCOCCc1nn2c(=O)cc(COC(=O)CNC(=O)c3cccc(C)c3)nc2s1,6%,.,.,18%,.
O=C(OCCOc1cccc(Cl)c1)c1cc(S(=O)(=O)N2CCCCC2)ccc1N1CCOCC1,-2%,-1%,.,5.6µM*,.
COc1ccc(NS(=O)(=O)c2ccc3c(c2)OCCO3)cc1OC,4%,10%,?,5%,7.1µM*
O=C1/C(=C/c2cccnc2)SC(=S)N1c1ccc(F)cc1,-7%,-6%,11µM*,3%,-11%
CC(C)Oc1ccc(CNC(=O)c2ccc3c(c2)N(C)C(=O)C2CCCCN32)cc1 (stereo not drawn),18%,.,.,-26%,.
COC(=O)CCC(=O)NC(=S)Nc1c(C)cccc1C,15%,3%,?,-4%,?
CCCCCn1c(=O)c2ccccc2n2c(=S)[nH]nc12,-3%,-5%,7.1µM*,1%,?
CCOC(=O)C(C)Sc1nc2c(c(-c3cccs3)c1C#N)CCC2 (stereo not drawn),44%,23%,?,?,25µM*
O=C(C1CCN(Cc2ccc(OCc3ccccc3)cc2)CC1)N1CCCC1,-11%,10%,-36%,2%,-1%
COc1ccc2cc(/C(C)=N/NC(=O)C3CC3)ccc2c1,-15%,4%,-21%,-2%,-4%
O=C(CCCCCNC(=O)c1ccccc1)N/N=C/c1ccc(O)cc1O,14%,0%,-21%,?,-15%
Cc1ccc(OCC(=O)N(Cc2ccco2)Cc2ccc(C)o2)cc1,2%,.,.,?,.
Fc1ccccc1-c1csc(=Nc2cccnc2)n1CCCn1ccnc1,-12%,0%,?,?,-17%
COc1ccccc1C(=O)Nc1cc(Cl)ccc1O,5%,-16%,16%,1%,-8%
O=C(N/N=C\c1ccc[nH]1)C1COc2ccccc2O1 (stereo not drawn),-14%,7%,11µM*,12%,?
CC1=NN(c2nc(-c3ccccc3)cs2)C(=O)C1,-16%,-7%,-33%,-33%,-24%
COc1ccc(C(=O)Nc2nc3ccccc3[nH]2)cc1S(=O)(=O)N1CCCC1,-11%,-10%,11µM*,-11%,?
COc1ccc(-c2nc(NC(=O)c3ccc(OCC(=O)Nc4ccc(F)cc4)c(OC)c3)sc2C)cc1,?,-23%,?,?,20µM*
O=C(Nc1cccc(F)c1)N1CCN(C/C=C/c2ccccc2)CC1,-15%,-3%,7%,8.9µM*,19%
COc1ccc(C2C3=C(CCCC3=O)Nc3nc(C(F)(F)F)nn32)cc1OC (stereo not drawn),-13%,-6%,4.5µM*,0%,-12%
CCCNC(=O)C1=CC(c2ccc3c(c2)OCO3)=NS(=O)(=O)N1C,2%,.,.,3%,.
SMILES,HEK293 tox,GLP1R ag,RORg inh,GLP-1R inv ag,VP16 counter
COc1ccc(-c2csc(C(C)(O)c3cccc(OC)c3)n2)cc1 (stereo not drawn),0%,4%,.,10µM*,.
C[C@H](NC(=O)[C@@H](N)Cc1ccc(O)cc1)C(=O)NCC(=O)N[C@H]1CSSC[C@@H](C(=O)O)NC(=O)[C@H](CO)NC(=O)[C@H]([C@@H](C)O)NC(=O)[C@H](Cc2ccccc2)NC(=O)[C@H]([C@@H](C)O)NC(=O)[C@H](CCCCN)NC(=O)[C@@H](Cc2c[nH]c3ccccc23)NC(=O)[C@H](Cc2ccccc2)NC(=O)[C@H](Cc2ccccc2)NC(=O)[C@H](CC(N)=O)NC(=O)[C@H](CCCCN)NC1=O,.,.,-2%,.,2%
NC(=S)N=Nc1c(O)[nH]c2c(Br)cc(Br)cc12,?,4%,3.5µM*,?,11µM*
C/C(=N\NC(=O)c1ccc(Cl)cc1)c1cccs1,-1%,-2%,7.1µM*,-25%,16µM*
CN1CCCC1CCNc1ccc2c(=O)c3ccccc3oc2c1 (stereo not drawn),253%,5%,?,?,?
COc1ccccc1OCC(=O)N1CCN(c2ccccc2OC)CC1,3%,23%,12%,-1%,12%
